Assays:
Assay in all cases: phage ELISA signal ratio (GST-PRM binding over GST background); higher = stronger binding of peptide-phage to the PRM
[1] = target: T1, CLTC 1-363 Clathrin_propel+Clathrin-link (domain begin residue: 1, domain end residue: 363), Q00610
T1 chain: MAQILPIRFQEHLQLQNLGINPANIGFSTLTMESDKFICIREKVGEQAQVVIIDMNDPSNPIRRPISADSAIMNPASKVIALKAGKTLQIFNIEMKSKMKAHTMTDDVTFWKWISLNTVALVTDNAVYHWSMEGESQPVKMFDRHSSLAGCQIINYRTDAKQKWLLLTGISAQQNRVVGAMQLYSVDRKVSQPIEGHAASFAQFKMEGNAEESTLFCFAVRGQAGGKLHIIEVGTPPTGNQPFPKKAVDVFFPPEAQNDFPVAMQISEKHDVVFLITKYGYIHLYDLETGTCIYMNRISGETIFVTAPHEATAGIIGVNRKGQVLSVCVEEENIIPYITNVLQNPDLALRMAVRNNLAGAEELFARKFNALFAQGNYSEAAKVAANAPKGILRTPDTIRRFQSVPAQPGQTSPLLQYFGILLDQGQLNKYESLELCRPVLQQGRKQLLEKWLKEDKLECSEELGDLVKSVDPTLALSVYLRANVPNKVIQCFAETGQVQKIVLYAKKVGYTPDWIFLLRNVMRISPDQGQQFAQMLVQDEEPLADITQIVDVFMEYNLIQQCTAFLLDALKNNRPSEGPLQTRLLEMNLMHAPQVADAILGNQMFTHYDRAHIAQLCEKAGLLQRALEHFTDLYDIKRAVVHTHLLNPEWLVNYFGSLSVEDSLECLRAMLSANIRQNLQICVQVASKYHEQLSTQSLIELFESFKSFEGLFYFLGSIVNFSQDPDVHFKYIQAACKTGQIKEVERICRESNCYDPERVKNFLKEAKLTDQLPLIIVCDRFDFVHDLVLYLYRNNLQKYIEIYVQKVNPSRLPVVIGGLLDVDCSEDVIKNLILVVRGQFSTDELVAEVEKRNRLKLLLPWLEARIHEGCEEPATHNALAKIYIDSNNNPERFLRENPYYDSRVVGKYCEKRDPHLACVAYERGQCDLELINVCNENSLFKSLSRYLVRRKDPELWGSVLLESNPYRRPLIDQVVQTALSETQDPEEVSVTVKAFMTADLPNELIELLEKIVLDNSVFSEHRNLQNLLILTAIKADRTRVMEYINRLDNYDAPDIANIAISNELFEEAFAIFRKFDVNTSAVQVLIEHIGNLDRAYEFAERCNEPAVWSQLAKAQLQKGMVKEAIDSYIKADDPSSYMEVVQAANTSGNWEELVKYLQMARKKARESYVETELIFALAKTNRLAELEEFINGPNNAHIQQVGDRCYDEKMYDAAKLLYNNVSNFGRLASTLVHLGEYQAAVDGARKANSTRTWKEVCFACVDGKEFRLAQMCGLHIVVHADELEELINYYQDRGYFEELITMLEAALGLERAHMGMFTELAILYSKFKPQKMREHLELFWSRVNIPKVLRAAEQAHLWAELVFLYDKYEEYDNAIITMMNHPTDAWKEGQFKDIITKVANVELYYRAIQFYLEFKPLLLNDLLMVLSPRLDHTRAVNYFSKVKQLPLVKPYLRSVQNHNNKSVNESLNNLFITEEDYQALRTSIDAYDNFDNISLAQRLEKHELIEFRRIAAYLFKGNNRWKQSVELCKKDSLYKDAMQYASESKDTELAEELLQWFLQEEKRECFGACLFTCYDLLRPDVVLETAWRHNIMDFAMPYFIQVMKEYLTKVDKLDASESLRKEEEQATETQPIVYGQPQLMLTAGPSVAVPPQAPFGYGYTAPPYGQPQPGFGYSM
Method: (§1)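 Phage-displayed random hexadecapeptides (Cys-free, flanked by invariant Gly linkers, fused to the M13 P8 major coat protein) were selected over 5 rounds against GST-fused human PRM domains. Individual clones from rounds 4-5 were tested by phage ELISA, and positive clones binding the target but not GST were sequenced. Values are the ELISA signal ratio of target over background (GST); the background signal is given separately.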

[2] = target: CKS1B 1-79 CKS (domain begin residue: 1, domain end residue: 79), P61024
Method: as §1

[3] = target: T2, CD2BP2 256-341 GYF (domain begin residue: 256, domain end residue: 341), O95400
T2 chain: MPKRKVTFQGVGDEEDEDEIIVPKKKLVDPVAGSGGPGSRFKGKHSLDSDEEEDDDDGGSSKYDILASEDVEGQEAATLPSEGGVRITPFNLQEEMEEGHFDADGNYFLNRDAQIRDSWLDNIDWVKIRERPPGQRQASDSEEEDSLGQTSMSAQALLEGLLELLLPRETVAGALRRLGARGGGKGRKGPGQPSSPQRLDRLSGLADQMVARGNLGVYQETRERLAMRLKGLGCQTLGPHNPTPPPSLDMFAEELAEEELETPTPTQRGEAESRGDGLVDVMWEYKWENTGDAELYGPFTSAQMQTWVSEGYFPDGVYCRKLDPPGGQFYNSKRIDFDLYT
Method: as §1

[4] = target: DCTN1 26-97 CAP_GLY (domain begin residue: 26, domain end residue: 97), Q14203
Method: as §1

[5] = target: T3, CTDSP2 90-271 NIF (domain begin residue: 90, domain end residue: 271), O14595
T3 chain: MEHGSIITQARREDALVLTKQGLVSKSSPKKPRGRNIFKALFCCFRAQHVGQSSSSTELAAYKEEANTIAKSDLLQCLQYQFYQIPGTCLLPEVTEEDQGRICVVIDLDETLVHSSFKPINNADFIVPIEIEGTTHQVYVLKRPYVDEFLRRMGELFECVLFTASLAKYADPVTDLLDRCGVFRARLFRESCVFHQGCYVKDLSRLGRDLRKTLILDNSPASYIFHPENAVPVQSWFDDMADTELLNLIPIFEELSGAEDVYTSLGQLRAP
Method: as §1

[6] = target: CBX3 109-173 Chromo_shadow (domain begin residue: 109, domain end residue: 173), Q13185
Method: as §1

[7] = target: DEPDC6 20-129 DEP (domain begin residue: 20, domain end residue: 129)
Method: as §1

[8] = target: CBX5 109-173 Chromo_shadow (domain begin residue: 109, domain end residue: 173), P45973
Method: as §1

Chain of DCTN1 26-97 CAP_GLY (domain begin residue: 26, domain end residue: 97), Q14203 (Q14203 whole entry): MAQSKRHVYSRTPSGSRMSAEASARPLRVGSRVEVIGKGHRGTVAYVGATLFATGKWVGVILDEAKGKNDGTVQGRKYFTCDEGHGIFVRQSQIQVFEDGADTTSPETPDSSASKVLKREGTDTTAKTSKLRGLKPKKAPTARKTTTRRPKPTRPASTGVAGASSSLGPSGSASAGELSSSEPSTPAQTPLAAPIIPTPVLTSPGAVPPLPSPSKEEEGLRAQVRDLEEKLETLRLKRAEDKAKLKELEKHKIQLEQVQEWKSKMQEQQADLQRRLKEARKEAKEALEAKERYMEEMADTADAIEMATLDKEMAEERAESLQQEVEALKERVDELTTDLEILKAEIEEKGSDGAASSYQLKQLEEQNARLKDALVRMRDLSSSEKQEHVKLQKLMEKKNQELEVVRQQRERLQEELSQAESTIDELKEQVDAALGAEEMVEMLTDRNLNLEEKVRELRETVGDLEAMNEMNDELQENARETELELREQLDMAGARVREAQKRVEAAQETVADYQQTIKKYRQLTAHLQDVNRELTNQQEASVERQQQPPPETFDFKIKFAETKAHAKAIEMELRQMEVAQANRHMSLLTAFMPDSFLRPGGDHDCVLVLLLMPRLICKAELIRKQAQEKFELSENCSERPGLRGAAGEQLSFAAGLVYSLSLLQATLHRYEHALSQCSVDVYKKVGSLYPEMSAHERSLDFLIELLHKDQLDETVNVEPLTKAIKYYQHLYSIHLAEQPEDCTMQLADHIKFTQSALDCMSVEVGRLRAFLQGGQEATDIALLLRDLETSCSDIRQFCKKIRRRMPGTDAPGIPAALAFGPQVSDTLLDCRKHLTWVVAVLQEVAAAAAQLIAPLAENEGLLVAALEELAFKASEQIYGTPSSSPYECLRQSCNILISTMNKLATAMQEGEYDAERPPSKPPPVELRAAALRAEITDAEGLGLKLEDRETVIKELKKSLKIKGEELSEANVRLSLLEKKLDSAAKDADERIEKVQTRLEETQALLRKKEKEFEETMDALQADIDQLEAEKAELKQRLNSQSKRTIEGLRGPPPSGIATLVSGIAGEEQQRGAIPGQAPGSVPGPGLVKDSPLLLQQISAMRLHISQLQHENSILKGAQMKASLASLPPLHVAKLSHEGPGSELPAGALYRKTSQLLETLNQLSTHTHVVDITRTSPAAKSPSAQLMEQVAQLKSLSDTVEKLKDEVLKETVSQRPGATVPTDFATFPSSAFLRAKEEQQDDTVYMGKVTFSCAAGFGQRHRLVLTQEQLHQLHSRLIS
Chain of CKS1B 1-79 CKS (domain begin residue: 1, domain end residue: 79), P61024 (P61024 whole entry): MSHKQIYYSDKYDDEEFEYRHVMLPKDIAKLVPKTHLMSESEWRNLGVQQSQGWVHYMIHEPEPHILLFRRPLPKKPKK
Chain of CBX5 109-173 Chromo_shadow (domain begin residue: 109, domain end residue: 173), P45973 (P45973 whole entry): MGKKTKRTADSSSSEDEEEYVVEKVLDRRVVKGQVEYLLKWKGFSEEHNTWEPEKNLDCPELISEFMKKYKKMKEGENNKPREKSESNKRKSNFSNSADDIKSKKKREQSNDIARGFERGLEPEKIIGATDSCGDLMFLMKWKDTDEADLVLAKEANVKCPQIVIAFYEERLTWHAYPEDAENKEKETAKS
Chain of CBX3 109-173 Chromo_shadow (domain begin residue: 109, domain end residue: 173), Q13185 (Q13185 whole entry): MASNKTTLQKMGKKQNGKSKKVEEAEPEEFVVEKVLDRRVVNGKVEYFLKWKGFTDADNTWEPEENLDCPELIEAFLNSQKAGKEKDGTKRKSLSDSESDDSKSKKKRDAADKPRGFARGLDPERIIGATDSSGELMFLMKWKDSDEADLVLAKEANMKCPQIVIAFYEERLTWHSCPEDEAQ

Binder: DLIWWTDLTEEYGTHV
- phage ELISA signal ratio [1]: 21.9

Binder: LNWWTYEELQDLEQFT
- phage ELISA signal ratio [2]: 22.8

Binder: GHPPGWSEFGWEHLVI
- phage ELISA signal ratio [3]: 16.2

Binder: SDGDLIWWDWAYNAEQ
- phage ELISA signal ratio [1]: 15.9

Binder: SQPEQMQWHTYDPYDL
- phage ELISA signal ratio [2]: 30.4

Binder: HEFTPPWTWDWDIPHI
- phage ELISA signal ratio [4]: 7.35

Binder: TAPPGYGARYMETPYV
- phage ELISA signal ratio [3]: 16.9

Binder: EPFMVAWESFMLTHAM
- phage ELISA signal ratio [5]: 7.49

Binder: DLMWWPETELHQGSWS
- phage ELISA signal ratio [1]: 17.3

Binder: RDEAHMEWHFPSIWLT
- phage ELISA signal ratio [6]: 16.2

Binder: WDGQAWHLSDPYLWEM
- phage ELISA signal ratio [2]: 17.9

Binder: VSYPLVDLSDWHMWTN
- phage ELISA signal ratio [1]: 20.8

Binder: MYEFLIEPEDDWWWWN
- phage ELISA signal ratio [1]: 26.5

Binder: GPLAWFLEDPYSSRVG
- phage ELISA signal ratio [2]: 11.1

Binder: GDKSEWFRALLDEYLV
- phage ELISA signal ratio [7]: 21.6

Binder: WELQWDAIWGFPDELA
- phage ELISA signal ratio [1]: 30.6

Binder: TIPPGYFKWVGEVRDE
- phage ELISA signal ratio [3]: 16.3

Binder: GMSPLIEWPEEWWWLD
- phage ELISA signal ratio [1]: 21

Binder: MPVWWEDWYWDWKSMH
- phage ELISA signal ratio [7]: 6.24

Binder: DDGWMMDWWHQAQLQM
- phage ELISA signal ratio [7]: 6.22

Binder: SPFVYDIVDLGFPSIM
- phage ELISA signal ratio [1]: 22.5

Binder: FKEWTWSPVEWGQAES
- phage ELISA signal ratio [4]: 6.09

Binder: DFQGIMDSYRAMEINT
- phage ELISA signal ratio [7]: 20.1

Binder: QDEWVPWQLWSQWESI
- phage ELISA signal ratio [4]: 26.4

Binder: WQATDYPQQPPPGWKE
- phage ELISA signal ratio [3]: 18.9

Binder: GWEPQWFPSEHLADGN
- phage ELISA signal ratio [2]: 7.45

Binder: QFLPTTWQDYLLYMDQ
- phage ELISA signal ratio [8]: 3.39

Binder: MDSWHYDMIPGEWLRV
- phage ELISA signal ratio [2]: 34.3

Binder: DQQQWDDMDWLATWML
- phage ELISA signal ratio [1]: 32.5

Reference: the supplement of paper PMC7724964
